Measurements: PubChem BioAssay AID720513 (Broad Institute, 2013)
Out of some 2,100 compounds screened, about 480 (23%) were called active. Another 5% or so got no clear call; they are omitted.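 The calls were made as follows: active = fitted curve reaches 40% activation at or below the top valid concentration, in every replicate test; inconclusive = replicate tests disagree on the call; inactive = the rest, including activity in the opposite direction.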 Not all results are given here. Entries with a potency or affinity are not part of this list.

assay: PGC1a acetylation increase, cellular AlphaLISA – cell-based, cherry-picked samples, set 6, dose response (AID 720513); details: U2OS PGC1a acetylation AlphaLISA, overnight, 0 = neutral, -100 = inhibitor control; series mostly up to 19.5 µM;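 also: cells made to overexpress flag tagged PGC1a plus GCN5 acetyltransferase by viral infection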

outcome, inactive:
O=C(Nc1cc(C(F)(F)F)ccc1N1CCOCC1)c1ccccc1
COc1ccc(Br)cc1S(=O)(=O)NCc1ccccc1
O=C(O)CCCC(=O)Nc1ccc(Br)cc1C(=O)O
CC(C)[C@H]1COCCS(=O)(=O)N1Cc1ccccc1F
C[C@H](CO)N1C[C@H](C)[C@H](CN(C)S(=O)(=O)c2ccccc2C#N)OCc2cnnn2CCCC1=O
CC1CC1C(=O)N(C)CC(=O)Nc1cccc(F)c1 (stereo not drawn)
CCCN(C)C[C@@H]1Oc2cc(C#CC3CCCC3)ccc2S(=O)(=O)N([C@H](C)CO)C[C@@H]1C
CCOCCCNC(=O)c1ccccc1SC
Fc1cccc(CN2C[C@@H]3N[C@H](C2)[C@@H]3c2ccc(-c3cccc(F)c3)cc2)c1
Fc1cccc(-c2ccc([C@@H]3[C@@H]4CN(Cc5nccs5)C[C@H]3N4)cc2)c1
c1csc(CNc2ncnc3ccc(-c4ccoc4)cc23)c1
CCS(=O)(=O)c1ccc2oc(Nc3ccccc3Br)nc2c1
CCN1C(=O)CCCc2ccccc21
O=C(NCC[C@@H]1CC[C@H](NS(=O)(=O)Cc2ccccc2)[C@H](CO)O1)C1CCC1
Nc1nc(Nc2ccccc2)nc2ccccc12
CC(=O)c1ccc(Nc2cc(C)nc3ccc(C)cc23)cc1
CN(C)CC(=O)N1CCCCN2[C@@H](CO)[C@H](c3ccc(/C=C/c4ccccc4)cc3)[C@@H]2C1
Cc1ccc(NC(=O)COC(=O)COc2ccc(Cl)cc2)c([N+](=O)[O-])c1
COC(=O)c1ccc(C(=O)OC)c(NC(=O)COC(=O)CCOc2ccc(C)cc2)c1
Cc1cc(C)cc(OC(=O)CS(=O)c2ccc(C(F)(F)F)cc2[N+](=O)[O-])c1 (stereo not drawn)
C[C@@H]1CCCCO[C@@H](CN(C)S(C)(=O)=O)[C@H](C)CN([C@@H](C)CO)C(=O)c2cc(NC(=O)c3ccccc3)ccc2O1
COc1nc(OCCNS(=O)(=O)c2ccc(C)cc2)nc(N(C)C)n1
O=C(Nc1nc(-c2ccc3ccccc3c2)cs1)c1ccc(N2C(=O)CCC2=O)cc1
Cc1ccc(CC(=O)Nc2nccs2)cc1
C[C@H]1CN([C@@H](C)CO)C(=O)c2cc(NC(=O)Nc3cccc4ccccc34)ccc2O[C@H]1CN(C)S(=O)(=O)c1ccc(Cl)cc1
N#C[C@H]1[C@H](c2ccc(C#CC3CCCC3)cc2)[C@H](CO)N1C(=O)Cc1ccccn1
N#C[C@@H]1[C@@H](c2ccc(-c3ccccc3)cc2)[C@@H](CO)N1C(=O)Cc1ccncc1
C[C@H](CO)N1C[C@H](C)[C@H](CN(C)C(=O)NC2CCCCC2)Oc2cc(C#Cc3cccc(F)c3)ccc2S1(=O)=O
CS(=O)(=O)c1sc2nc(-c3cccs3)cc(-c3ccccc3)c2c1N
COc1ccc(NC(=O)c2ccc3c(c2)OCO3)cc1Cl
COc1ccc(C(=O)Nc2cccc(S(C)(=O)=O)c2)cc1OC
C[C@@H]1CN([C@@H](C)CO)C(=O)c2cc(C#CCN(C)C)cnc2O[C@H]1CN(C)Cc1ccc(F)cc1
Fc1cccc(CN2C[C@@H]3N[C@H](C2)C3c2ccc(/C=C/c3ccccc3)cc2)c1 (stereo partly drawn)
CCOC(=O)c1oc2nc3c(cc2c1N)COC(C)(C)C3
C[C@H]1CN([C@@H](C)CO)C(=O)c2cc(C#CC(C)(C)O)cnc2O[C@@H]1CN(C)C(=O)C1CCC1
O=C(Nc1ccc(F)cc1)C1CCCN1S(=O)(=O)c1cccc2nsnc12 (stereo not drawn)
CC1CCCCN1C(=O)CN(C)S(=O)(=O)c1cccc2nsnc12 (stereo not drawn)
O=c1c2c3c(sc2n2cnnc2n1Cc1ccccc1)CN(Cc1ccccc1)CC3
COC(=O)c1[nH]c2ccc(F)cc2c1NS(=O)(=O)c1ccc(OC)cc1OC
O=C(C[C@H]1CC[C@@H](NC(=O)c2ccccc2)[C@H](CO)O1)Nc1ccc(-c2ccccc2)cc1
COc1ccc(CCN2C(=O)N(c3ccc(OC)cc3)C(=O)C2CC(=O)Nc2ccccc2)cc1 (stereo not drawn)
Cc1[nH]c2ccccc2c1C(=O)/C=C/c1ccccc1
CC(=O)c1ccc(N2CCN(C(=O)c3ccc4nc[nH]c4c3)CC2)cc1
CSc1nsc(SC)c1NC(=O)Nc1ccccc1C
O=C(CN1C(=O)NC2(CCc3ccccc32)C1=O)c1ccc(Br)cc1 (stereo not drawn)
COCc1c(C(=O)Nc2cccc(S(=O)(=O)N3CCCCC3)c2)oc2ccccc12
CC1CCN(S(=O)(=O)c2ccc(Oc3ccc([N+](=O)[O-])cc3)cc2)CC1
CCOc1ccc(NC(=O)c2cccc3c2C(=O)N(CCOC)C3)cc1
COc1cccc(NC(=O)c2ccccc2-c2ccccc2C(=O)O)c1
Cc1c(NC(=O)COC(=O)c2ccccc2O)c(=O)n(-c2ccccc2)n1C
C[C@H]1CN([C@@H](C)CO)C(=O)Cc2cc(NC(=O)Nc3ccccc3)ccc2O[C@@H]1CN(C)Cc1ccccc1
C[C@@H]1CN([C@H](C)CO)C(=O)Cc2cc(NC(=O)Nc3ccccc3)ccc2O[C@H]1CN(C)Cc1ccccc1
C[C@H]1CN([C@@H](C)CO)C(=O)Cc2cc(NS(C)(=O)=O)ccc2O[C@@H]1CN(C)Cc1ccc2c(c1)OCO2
C[C@@H]1CN([C@H](C)CO)C(=O)Cc2cc(NC(=O)Cc3ccccc3)ccc2O[C@@H]1CN(C)S(C)(=O)=O
C[C@H]1CCCCO[C@H](CN(C)Cc2ccc3c(c2)OCO3)[C@@H](C)CN([C@@H](C)CO)C(=O)c2cc(NC(=O)Nc3ccc(C(F)(F)F)cc3)ccc2O1
Cc1ccccc1Cn1cnc2c(nnn2Cc2ccc(F)cc2)c1=O
O=C1Nc2c(Br)cc(Br)c3cccc1c23
C[C@H]1CN([C@@H](C)CO)C(=O)c2cc(-c3cccc(C(=O)N(C)C)c3)cnc2O[C@@H]1CN(C)S(=O)(=O)c1ccc(F)cc1
COc1ccc(-c2cnc3c(c2)C(=O)N([C@H](C)CO)C[C@H](C)[C@H](CN(C)S(=O)(=O)c2cccs2)O3)cc1
COc1ccc(S(=O)(=O)N(C)C[C@@H]2Oc3ncc(-c4ccccc4)cc3C(=O)N([C@H](C)CO)C[C@@H]2C)cc1
C[C@@H]1CN([C@@H](C)CO)C(=O)c2cc(C#CCN(C)C)cnc2O[C@@H]1CN(C)S(=O)(=O)c1cn(C)cn1
O=C(C[C@H]1C[C@H]2c3cc(NC(=O)C4CCC4)ccc3O[C@H]2[C@H](CO)O1)NCc1ccc(-c2ccccc2)cc1
O=C1c2ccsc2SCCN1Cc1cccc(Cl)c1
Cc1cccc(N2C(=O)C(Cl)=C(N3CCOCC3)C2=O)c1
O=S(=O)(c1cccs1)N1CCCCN2[C@H](CO)[C@H](c3ccc(/C=C/c4ccccc4)cc3)[C@H]2C1
O=C(NC[C@@H]1N[C@@H](CO)[C@H]1c1ccc(C2=CCCCC2)cc1)c1ccc(F)cc1
C[C@H](CO)N1C[C@H](C)[C@@H](CN(C)Cc2ccccc2F)Oc2ncc(Br)cc2C1=O
O=S(=O)(Nc1ccccc1N1CCCCC1)c1ccc(F)cc1
CCCN(CCC)S(=O)(=O)c1ccc(C(=O)Nc2nnc(CSC)o2)cc1
Cc1noc(C)c1S(=O)(=O)Nc1ccc2c(c1)C(=O)N([C@@H](C)CO)C[C@@H](C)[C@@H](CN(C)S(=O)(=O)c1ccccc1)O2
O=S(=O)(C/C(=C/CO)S(=O)(=O)c1ccccc1)c1ccccc1
CCN(C(=O)CN1CCN(c2ccccc2O)CC1)c1c(N)n(Cc2ccccc2)c(=O)[nH]c1=O
CO[C@H](CN(C)S(=O)(=O)c1ccc(Cl)cc1)[C@H](C)CN([C@H](C)CO)S(=O)(=O)c1cccc(Cl)c1
OCC1OC(Oc2c(Br)cc(Br)cc2Br)C(O)C(O)C1O (stereo not drawn)
CCc1ccc(C(=O)CN(C#N)c2nc(C)cc(C)n2)cc1
COc1ccc(Cn2nnnc2CN(Cc2cc3ccc(C)cc3[nH]c2=O)C2CCCC2)cc1
COc1ccccc1NS(=O)(=O)c1cc(NC(=O)c2[nH]c(C)c(C(C)=O)c2C)ccc1N1CCOCC1
CCCCCCNC(=O)O[C@@]12CN(S(=O)(=O)c3ccc(C)cc3)C[C@]1(O)Cn1c(=O)n(CCCCCC)c(=O)n1C2
O=C(Nc1cccc(Cl)c1)Nc1ccc2c(c1)OCO2
O=C(O)c1cc(-c2ccc3c(c2)OCO3)nc2ccccc12
COc1ccc(NC(=O)[C@H](Cc2c[nH]c3ccccc23)NC(=O)[C@@H]2Cc3ccccc3CN2)cc1
Clc1ccc2nc(COc3ccccc3)[nH]c2c1
C[C@@H]1CN([C@H](C)CO)C(=O)c2cc(NC(=O)CCCCCC(=O)Nc3ccccc3N)ccc2O[C@H]1CN(C)S(=O)(=O)c1ccc(Cl)cc1
C[C@H](CO)N1C[C@H](C)[C@@H](CN(C)Cc2ccc(C(F)(F)F)cc2)OCc2cnnn2CCCC1=O
COc1ccc(C(NC(=O)c2c(F)c(F)c(F)c(F)c2F)c2ccccc2)cc1 (stereo not drawn)
CO[C@@H]1CN(C)C(=O)c2ccc(NS(C)(=O)=O)cc2OC[C@@H](C)N(Cc2nccs2)C[C@@H]1C
O=C(C[C@@H]1C[C@@H]2c3cc(NC(=O)C4CCC4)ccc3O[C@@H]2[C@@H](CO)O1)NCc1ccc(-c2ccccc2)cc1
CC1=C(Cl)C2=NS(=O)(=O)CCN2C=C1Cl
